Assay results as given in PubChem BioAssay (NCATS).
Records with an inconclusive call do not appear. A number with no mark means an inactive call. Active and inactive are the calls of the source. The call rests on the fitted dose curve; in most records, active means well fitted cell-killing curve with a large enough effect; inconclusive means small, poorly fitted or top-dose-only effect, or effect the other way; inactive means no such curve, though single readings can be large or run the other way. Peptide text beside a SMILES is read from it.
Potency means the concentration at half of the fitted maximal effect.

Assay: Quantitative High-Throughput drug screen in 47 multiple myeloma cell lines against the NCATS MIPE library collection: U266_ATCC cell viability assay (AID 1919864); further: nearly all actives have a fitted effect of over 35% in size
Settings: U266 myeloma viability, CellTiter-Glo ATP luminescence, 48 h; series mostly up to 45.8 µM; viability (% of DMSO control): at the top concentration
Text: PI: Beverly A. Mock Ph.D.
Laboratory of Cancer Biology and Genetics,
Center for Cancer Research, National Cancer Institute,
National Institute of Health, Bethesda, Maryland
Drug resistance and disease progression are common in multiple myeloma (MM) patients, underscoring the need for new therapeutic combinations. […] We hypothesized that effective combinations would reduce MYC expression and enhance p16 activity. […] These preclinical data identify potentially useful drug combinations for evaluation in drug-resistant MM and reveal potential mechanisms of combined drug sensitivity.
Described herein is the primary MIPE qHTS used to cherrypick compounds. Validated compounds were then further tested for potential synergistic activiy.
[1] Peat TJ, Gaikwad SM, Dubois W, Gyabaah-Kessie N, Zhang S, Gorjifard S, Phyo Z, Andres M, Hughitt VK, Simpson RM, Miller MA, Girvin AT, Taylor A, Williams D, D'Antonio N, Zhang Y, Rajagopalan A, Flietner E, Wilson K, Zhang X, Shinn P, Klumpp-Thomas C, McKnight C, Itkin Z, Chen L, Kazandijian D, Zhang J, Michalowski AM, Simmons JK, Keats J, Thomas CJ, Mock BA. Drug combinations identified by high-throughput screening promote cell cycle transition and upregulate Smad pathways in myeloma. Cancer Lett. 2023 Aug 1;568:216284. doi: 10.1016/j.canlet.2023.216284. Epub 2023 Jun 24. PMID: 37356470; PMCID: PMC10408729.
SEQUENCE No. (e.g., 1, 2, 3, etc.); […] (e.g., Cells, Incubation, Reagent, etc.); VALUE and DESCRIPTION.
1; Cells; 5 uL; white, solid bottom 1536-well Greiner assay plate.
2; Compounds; 23 nL; Kalypsis pin tool (Wako USA) equipped with a 1536-well pin head to transfer to the assay plates.
3; Incubation; 48 hours; 37C incubation.
4; Reagent;5uL; CellTiter Glo (Promega).
5; Detector; 425V; Luminescence; Viewlux PerkinElmer.
NOTES (numbers refer to Sequence numbers above)
1. The cell-based screening methods employed in this study were like those previously published. Briefly, the corresponding myeloma cell lines were screened in 1,536-well plates with 500 cells, 5-uL per well for inhibition of cell viability (assessed by measuring ATP levels with CellTiterGlo).
2. NCATS MIPE 4.0 library of approved and investigational drugs were added using the Kalypsis pin tool. Wells treated with DMSO only for 100% viability and media only for 0% viability were used as controls.
3. The assay plates were covered and incubated for 48 hours in a 37C, 5% CO2 incubator with controlled humidity.
4. After 48 hours, CellTilter-GloTM luminescent substrate mix (Promega) reagent was added to the assay plate and plates we incubated for 5 min at room temperature.
5. Signal was measured as median relative luminescence units on a ViewLux (PerkinElmer) multiplate reader.
[1] Heske CM, Davis MI, Baumgart JT, Wilson K, Gormally MV, Chen L, Zhang X, Ceribelli M, Duveau DY, Guha R, Ferrer M, Arnaldez FI, Ji J, Tran HL, Zhang Y, Mendoza A, Helman LJ, Thomas CJ. Matrix Screen Identifies Synergistic Combination of PARP Inhibitors and Nicotinamide Phosphoribosyltransferase (NAMPT) Inhibitors in Ewing Sarcoma. Clin Cancer Res. 2017 Dec 1;23(23):7301-7311. doi: 10.1158/1078-0432.CCR-17-1121. Epub 2017 Sep 12. PMID: 28899971; PMCID: PMC6636827.
For `COC(=O)C1=C(C)NC(C)=C(C(=O)OC(C)C)C1c1cccc2nonc12` (stereo not given), the Potency was 3.72 µM (active). With `CC(C)[C@H](N)C(=O)OCCOCn1cnc2c(=O)[nH]c(N)nc21` the “viability (% of DMSO control)” value was 103%. With `O=Nc1c(-c2c(O)[nH]c3cc(Br)ccc23)[nH]c2ccccc12` the Potency was 16.6 µM (active). With `COC(=O)[C@H](Cc1ccccc1)NC(=O)[C@@H](N)CC(=O)O` (H-Asp-Phe-OMe) the “viability (% of DMSO control)” value was 134%. In the case of `CN(C)c1ccc2nc3ccc(=[N+](C)C)cc-3sc2c1`, the Potency is reported as 8.33 µM (active). In the case of `CN1C(C(=O)Nc2ccccn2)=C(O)c2sccc2S1(=O)=O`, the “viability (% of DMSO control)” value is reported as 142%. In the case of `Cc1cc2cc3c(C)cc(=O)oc3c(C)c2o1`, the Potency is reported as 11.8 µM (active). In the case of `OC(CN1CCN(c2cccc(Cl)c2)CC1)C(c1ccccc1)c1ccccc1` (stereo not given), the Potency is reported as 10.5 µM (active). In the case of `Cc1cccc(-c2[nH]ncc2-c2ccc3ncccc3n2)n1`, the “viability (% of DMSO control)” value is reported as 119%. In the case of `COc1cc2nc(N3CCN(C(=O)C4CCCO4)CC3)nc(N)c2cc1OC` (stereo not given), the “viability (% of DMSO control)” value is reported as 109%. With `COc1c(O)cc2c(c1O)[C@@H]1O[C@H](CO)[C@@H](O)[C@H](O)[C@H]1OC2=O` the “viability (% of DMSO control)” value was 130%. With `COCCCN1CCC(NC(=O)c2cc(Cl)c(N)c3c2OCC3)CC1` the “viability (% of DMSO control)” value was 102%. With `CCN(CC)CCOc1ccc(Cc2ccccc2)cc1` the Potency was 20.9 µM (active). With `CCCCN(CCCC)CCC(O)c1cc2c(Cl)cc(Cl)cc2c2cc(C(F)(F)F)ccc12` (stereo not given) the “viability (% of DMSO control)” value was 128%. In the case of `CC(C)Oc1ccc2c(=O)c(-c3ccccc3)coc2c1`, the “viability (% of DMSO control)” value is reported as 114%. For `Cc1nc(Nc2ncc(C(=O)Nc3c(C)cccc3Cl)s2)cc(N2CCN(CCO)CC2)n1`, the Potency was 16.6 µM (active). With `COc1c2occc2cc2ccc(=O)oc12` the “viability (% of DMSO control)” value was 117%. In the case of `CCN(CC)C(=S)SSC(=S)N(CC)CC`, the Potency is reported as 0.0059 µM (active). For `COc1ccc2cc([C@H](C)C(=O)O)ccc2c1`, the “viability (% of DMSO control)” value was 131%. In the case of `Nc1nc(N)c(N=O)c(OCC2CCCCC2)n1`, the Potency is reported as 16.6 µM (active). For `C=C(c1ccc(C(=O)O)cc1)c1cc2c(cc1C)C(C)(C)CCC2(C)C`, the “viability (% of DMSO control)” value was 119%. For `CC(=O)O[C@H]1C(=O)[C@@]2(C)C([C@H](OC(=O)c3ccccc3)[C@]3(O)C[C@H](OC(=O)[C@H](O)[C@@H](NC(=O)c4ccccc4)c4ccccc4)C(C)=C1C3(C)C)[C@]1(OC(C)=O)CO[C@@H]1C[C@@H]2O` (stereo not given in full), the “viability (% of DMSO control)” value was 107%. In the case of `COc1cc(Nc2c(C#N)cnc3cc(OCCCN4CCN(C)CC4)c(OC)cc23)c(Cl)cc1Cl`, the Potency is reported as 23.5 µM (active). For `Nc1ccn([C@@H]2O[C@H](CO)[C@@H](O)C2O)c(=O)n1` (stereo not given in full), the “viability (% of DMSO control)” value was 130%. For `CCC[C@@H]1C[C@@H](C(=O)N[C@@H]([C@H]2O[C@H](SC)[C@H](O)[C@@H](O)[C@H]2O)[C@@H](C)O)N(C)C1`, the “viability (% of DMSO control)” value was 131%. With `Cc1nc(-c2ccc(OCC(C)C)c(C#N)c2)sc1C(=O)O` the “viability (% of DMSO control)” value was 134%. In the case of `Nc1cccc2c1CN(C1CCC(=O)NC1=O)C2=O` (stereo not given), the “viability (% of DMSO control)” value is reported as 127% [at 92.2 µM]. For `c1cnc2cc3c(cc2n1)C1CNCC3C1`, the “viability (% of DMSO control)” value was 139%. For `O=C(NCC1CCCCN1)c1cc(OCC(F)(F)F)ccc1OCC(F)(F)F` (stereo not given), the Potency was 9.35 µM (active). With `CN(C)c1ccc(O)c2c1C[C@H]1C[C@H]3[C@H](N(C)C)C(=O)C(C(N)=O)=C(O)[C@@]3(O)C(=O)C1=C2O` the Potency was 5.9 µM (active). For `C[Se]CCC(N)C(=O)O` (stereo not given), the “viability (% of DMSO control)” value was 115% [at 92.2 µM]. In the case of `N[C@@H](Cc1cc(I)c(Oc2cc(I)c(O)c(I)c2)c(I)c1)C(=O)O`, the “viability (% of DMSO control)” value is reported as 134%. For `O=C1c2c(O)cc(O)cc2OC(c2ccc(O)c(O)c2)C1O` (stereo not given), the “viability (% of DMSO control)” value was 121%. In the case of `Cc1nccn1CC1CCc2c(c3ccccc3n2C)C1=O` (stereo not given), the Potency is reported as 23.5 µM (active). In the case of `CC1Cc2ccccc2N1NC(=O)c1ccc(Cl)c(S(N)(=O)=O)c1` (stereo not given), the Potency is reported as 6.62 µM (active). In the case of `CNC[C@@H](O)[C@@H](O)[C@H](O)[C@H](O)CO`, the “viability (% of DMSO control)” value is reported as 117%. With `CN(C)C(=O)COC(=O)Cc1ccc(OC(=O)c2ccc(N=C(N)N)cc2)cc1` the Potency was 26.4 µM (active). In the case of `Clc1ccc(C(Cn2ccnc2)OCc2ccc(Sc3ccccc3)cc2)c(Cl)c1` (stereo not given), the “viability (% of DMSO control)” value is reported as 109%. With `NC(=NCc1ccccc1)NC(=O)c1nc(Cl)c(N)nc1N` the Potency was 1.48 µM (active). For `Cc1ccc(S(=O)(=O)NC(=O)NN2CC3CCCC3C2)cc1` (stereo not given), the Potency was 20.9 µM (active).
